Test results published in article PMC7862700, “An all-to-all approach to the identification of sequence-specific readers for epigenetic DNA modifications on cytosine”.

Assays:
Test in all cases: DAPPL (digital affinity profiling via proximity ligation, sequencing); 10 mM Tris-HCl pH 7.5, 50 mM NaCl, 1 mM DTT, 4% glycerol, room temperature, 30 min; GST-TFs on glutathione beads, 16-mer random dsDNA library, 0.1% formaldehyde crosslink after washing; high values mean tight binding
Conditions in all cases: protein: recombinant; tags: N-terminal GST; dsDNA, one strand shown
ELK1 = molecular target: T1, ELK1 (Homo sapiens, UniProt P19419 1-428)
T1 sequence: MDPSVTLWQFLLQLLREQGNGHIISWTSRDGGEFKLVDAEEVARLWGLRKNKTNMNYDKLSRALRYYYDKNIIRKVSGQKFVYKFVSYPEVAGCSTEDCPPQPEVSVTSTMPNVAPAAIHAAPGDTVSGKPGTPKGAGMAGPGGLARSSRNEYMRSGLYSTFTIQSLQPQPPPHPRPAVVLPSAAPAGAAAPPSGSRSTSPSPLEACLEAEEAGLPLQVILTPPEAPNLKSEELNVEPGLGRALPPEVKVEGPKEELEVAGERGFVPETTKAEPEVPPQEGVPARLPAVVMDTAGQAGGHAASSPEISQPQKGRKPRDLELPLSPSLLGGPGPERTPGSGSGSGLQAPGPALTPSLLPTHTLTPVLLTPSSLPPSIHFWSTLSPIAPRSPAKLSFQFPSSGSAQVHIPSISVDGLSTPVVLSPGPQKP
In short: (§1)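 A tag-only sample was pooled with DNA-barcoded human transcription factors that had been expressed in yeast as GST fusions and captured on glutathione beads. The pools were incubated for 30 min at room temperature with 200 nmole of a random double-stranded 16-mer DNA library in Tris/NaCl/DTT/glycerol buffer, then washed, crosslinked with 0.1% formaldehyde, proximity-ligated (BsaI/T4 ligase, 1 h, 37 °C), PCR-amplified and sequenced on an Illumina NextSeq500. Binding signal is each hexamer's read frequency for a factor divided by its frequency for the tag-only sample.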

GABPA = molecular target: T2, GABPA (Homo sapiens, UniProt Q06546 1-454)
T2 sequence: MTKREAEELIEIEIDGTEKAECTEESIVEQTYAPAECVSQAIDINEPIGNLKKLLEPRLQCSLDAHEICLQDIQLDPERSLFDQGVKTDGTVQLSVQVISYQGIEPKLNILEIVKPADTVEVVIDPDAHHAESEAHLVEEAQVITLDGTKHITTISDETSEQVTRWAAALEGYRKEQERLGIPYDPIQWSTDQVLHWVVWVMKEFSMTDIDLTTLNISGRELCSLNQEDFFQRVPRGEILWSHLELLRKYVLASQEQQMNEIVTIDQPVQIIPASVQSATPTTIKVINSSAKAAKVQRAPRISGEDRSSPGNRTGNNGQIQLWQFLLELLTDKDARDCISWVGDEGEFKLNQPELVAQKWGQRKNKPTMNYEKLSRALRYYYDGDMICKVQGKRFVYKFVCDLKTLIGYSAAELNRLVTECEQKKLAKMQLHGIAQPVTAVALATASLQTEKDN
In short: as §1

SPIB = SPIB (Homo sapiens, UniProt Q01892 1-262)
Sequence of SPIB (Q01892 whole entry): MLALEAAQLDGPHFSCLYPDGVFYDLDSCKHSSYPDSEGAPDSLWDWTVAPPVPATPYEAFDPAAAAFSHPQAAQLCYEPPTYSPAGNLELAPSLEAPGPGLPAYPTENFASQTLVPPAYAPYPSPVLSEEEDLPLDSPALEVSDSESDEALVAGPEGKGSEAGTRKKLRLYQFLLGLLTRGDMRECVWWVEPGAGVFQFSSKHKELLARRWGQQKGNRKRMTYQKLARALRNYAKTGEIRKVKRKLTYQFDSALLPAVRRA
In short: as §1

ETV5 = ETV5 (Homo sapiens, UniProt P41161 1-510)
Sequence of ETV5 (P41161 whole entry): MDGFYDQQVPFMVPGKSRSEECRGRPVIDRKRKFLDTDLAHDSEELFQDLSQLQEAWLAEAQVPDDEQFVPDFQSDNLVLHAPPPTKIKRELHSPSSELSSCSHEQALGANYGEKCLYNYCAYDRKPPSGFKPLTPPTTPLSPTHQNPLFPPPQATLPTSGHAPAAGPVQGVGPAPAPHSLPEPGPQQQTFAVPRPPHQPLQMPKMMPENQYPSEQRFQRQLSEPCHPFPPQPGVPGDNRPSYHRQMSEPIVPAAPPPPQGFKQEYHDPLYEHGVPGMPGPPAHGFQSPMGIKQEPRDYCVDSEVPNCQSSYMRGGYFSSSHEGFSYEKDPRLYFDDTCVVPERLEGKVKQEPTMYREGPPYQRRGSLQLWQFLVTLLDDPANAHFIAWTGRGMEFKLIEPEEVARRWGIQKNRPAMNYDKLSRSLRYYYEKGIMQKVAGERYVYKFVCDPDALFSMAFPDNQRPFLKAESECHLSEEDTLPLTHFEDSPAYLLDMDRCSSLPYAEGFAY
In short: as §1

ELK4 = molecular target: T3, ELK4 (Homo sapiens, UniProt P28324-2 1-405)
T3 sequence: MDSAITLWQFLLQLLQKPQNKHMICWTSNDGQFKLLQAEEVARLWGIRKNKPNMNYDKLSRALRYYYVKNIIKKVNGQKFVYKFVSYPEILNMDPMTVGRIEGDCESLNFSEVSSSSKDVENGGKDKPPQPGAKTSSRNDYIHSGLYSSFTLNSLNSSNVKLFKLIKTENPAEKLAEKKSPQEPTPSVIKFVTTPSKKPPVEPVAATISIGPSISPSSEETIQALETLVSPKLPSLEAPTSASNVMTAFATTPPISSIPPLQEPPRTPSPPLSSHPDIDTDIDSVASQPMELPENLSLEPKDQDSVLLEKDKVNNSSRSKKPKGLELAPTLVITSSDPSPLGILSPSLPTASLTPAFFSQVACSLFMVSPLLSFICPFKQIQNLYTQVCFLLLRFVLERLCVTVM
In short: as §1

ETV2 = molecular target: T4, ETV2 (Homo sapiens, UniProt O00321 1-342)
T4 sequence: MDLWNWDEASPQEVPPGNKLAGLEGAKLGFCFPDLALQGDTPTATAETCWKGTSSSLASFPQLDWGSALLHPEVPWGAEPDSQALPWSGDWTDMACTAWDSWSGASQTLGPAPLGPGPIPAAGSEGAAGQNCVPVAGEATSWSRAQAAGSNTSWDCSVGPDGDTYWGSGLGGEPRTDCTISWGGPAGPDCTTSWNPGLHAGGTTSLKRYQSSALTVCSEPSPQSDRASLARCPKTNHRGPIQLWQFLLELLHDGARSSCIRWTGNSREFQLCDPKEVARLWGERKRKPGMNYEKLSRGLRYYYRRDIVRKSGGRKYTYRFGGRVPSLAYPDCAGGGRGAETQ
In short: as §1

ELF3 = molecular target: T5, ELF3 (Homo sapiens, UniProt P78545 1-371)
T5 sequence: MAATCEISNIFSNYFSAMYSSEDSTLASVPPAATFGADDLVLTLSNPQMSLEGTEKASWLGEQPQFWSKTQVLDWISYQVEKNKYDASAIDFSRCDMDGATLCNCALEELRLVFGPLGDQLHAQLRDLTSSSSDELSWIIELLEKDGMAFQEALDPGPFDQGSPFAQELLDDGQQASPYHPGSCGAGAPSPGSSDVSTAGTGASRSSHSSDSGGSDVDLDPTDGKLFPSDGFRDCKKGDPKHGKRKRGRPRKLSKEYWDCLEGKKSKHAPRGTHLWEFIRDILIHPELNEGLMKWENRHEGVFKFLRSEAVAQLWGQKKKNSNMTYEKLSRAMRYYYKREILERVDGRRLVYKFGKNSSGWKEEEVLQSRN
In short: as §1

ETV1 = ETV1 (Homo sapiens, UniProt P50549 1-477)
Sequence of ETV1 (P50549 whole entry): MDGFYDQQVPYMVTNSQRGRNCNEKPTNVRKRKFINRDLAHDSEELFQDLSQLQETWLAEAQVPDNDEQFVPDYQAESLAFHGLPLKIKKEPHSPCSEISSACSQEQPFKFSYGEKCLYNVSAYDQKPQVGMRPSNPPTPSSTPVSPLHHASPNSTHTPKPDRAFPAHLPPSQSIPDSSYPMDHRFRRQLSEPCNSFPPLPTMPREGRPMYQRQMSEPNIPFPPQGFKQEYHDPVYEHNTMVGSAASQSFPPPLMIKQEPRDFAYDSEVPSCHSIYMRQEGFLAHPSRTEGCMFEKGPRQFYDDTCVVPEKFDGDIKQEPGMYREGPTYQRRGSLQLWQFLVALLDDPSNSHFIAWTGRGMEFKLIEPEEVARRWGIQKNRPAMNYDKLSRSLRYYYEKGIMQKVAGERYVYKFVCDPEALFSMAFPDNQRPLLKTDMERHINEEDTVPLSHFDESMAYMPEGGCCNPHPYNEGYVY
In short: as §1

ETV3L = molecular target: T6, ETV3L (Homo sapiens, UniProt Q6ZN32 1-361)
T6 sequence: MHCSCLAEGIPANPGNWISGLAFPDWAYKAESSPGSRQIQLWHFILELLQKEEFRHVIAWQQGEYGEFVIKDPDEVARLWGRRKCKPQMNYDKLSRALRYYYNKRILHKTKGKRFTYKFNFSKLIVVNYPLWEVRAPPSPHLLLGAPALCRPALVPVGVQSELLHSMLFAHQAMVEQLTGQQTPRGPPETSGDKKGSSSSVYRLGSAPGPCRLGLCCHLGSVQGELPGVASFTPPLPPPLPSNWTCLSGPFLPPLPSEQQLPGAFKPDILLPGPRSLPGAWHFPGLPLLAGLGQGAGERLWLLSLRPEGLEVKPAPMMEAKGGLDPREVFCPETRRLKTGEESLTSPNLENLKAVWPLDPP
In short: as §1

ETS2 = molecular target: T7, ETS2 (Homo sapiens, UniProt P15036 1-469)
T7 sequence: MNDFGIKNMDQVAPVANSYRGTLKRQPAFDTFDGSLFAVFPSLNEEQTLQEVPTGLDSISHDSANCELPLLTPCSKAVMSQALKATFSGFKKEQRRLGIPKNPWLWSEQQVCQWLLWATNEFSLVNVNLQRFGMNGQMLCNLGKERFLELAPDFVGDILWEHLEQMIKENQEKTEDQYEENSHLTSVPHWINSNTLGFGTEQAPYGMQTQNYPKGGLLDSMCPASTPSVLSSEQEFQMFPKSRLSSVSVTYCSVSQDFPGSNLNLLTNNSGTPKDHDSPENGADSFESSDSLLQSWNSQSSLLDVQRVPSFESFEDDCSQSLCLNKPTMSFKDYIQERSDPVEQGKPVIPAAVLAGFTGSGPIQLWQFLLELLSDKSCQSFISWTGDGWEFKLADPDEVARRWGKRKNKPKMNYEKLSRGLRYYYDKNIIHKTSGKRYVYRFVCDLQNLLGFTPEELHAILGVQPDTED
In short: as §1

SPDEF = molecular target: T8, SPDEF (Homo sapiens, UniProt O95238 1-335)
T8 sequence: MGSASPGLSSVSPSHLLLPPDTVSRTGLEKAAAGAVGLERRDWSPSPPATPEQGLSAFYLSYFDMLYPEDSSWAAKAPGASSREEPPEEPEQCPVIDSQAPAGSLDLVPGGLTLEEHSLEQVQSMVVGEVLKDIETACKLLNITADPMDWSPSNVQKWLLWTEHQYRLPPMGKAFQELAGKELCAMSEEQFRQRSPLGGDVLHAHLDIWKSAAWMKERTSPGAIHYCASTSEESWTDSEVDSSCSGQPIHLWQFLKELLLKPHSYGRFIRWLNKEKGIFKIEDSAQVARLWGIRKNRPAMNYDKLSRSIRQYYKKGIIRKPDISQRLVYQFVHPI
In short: as §1

ETV7 = molecular target: T9, ETV7 (Homo sapiens, UniProt Q9Y603 1-341)
T9 sequence: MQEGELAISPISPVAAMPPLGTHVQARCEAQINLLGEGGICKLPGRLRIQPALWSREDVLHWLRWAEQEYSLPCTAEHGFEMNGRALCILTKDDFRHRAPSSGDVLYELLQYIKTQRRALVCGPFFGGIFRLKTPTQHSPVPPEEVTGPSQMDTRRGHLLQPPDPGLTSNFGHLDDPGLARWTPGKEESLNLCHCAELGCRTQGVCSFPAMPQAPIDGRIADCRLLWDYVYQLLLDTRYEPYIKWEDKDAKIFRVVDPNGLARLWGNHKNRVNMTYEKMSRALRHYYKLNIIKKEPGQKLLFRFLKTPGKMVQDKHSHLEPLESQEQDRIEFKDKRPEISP
In short: as §1

ETV3 = molecular target: T10, ETV3 (Homo sapiens, UniProt P41162-2 1-143)
T10 sequence: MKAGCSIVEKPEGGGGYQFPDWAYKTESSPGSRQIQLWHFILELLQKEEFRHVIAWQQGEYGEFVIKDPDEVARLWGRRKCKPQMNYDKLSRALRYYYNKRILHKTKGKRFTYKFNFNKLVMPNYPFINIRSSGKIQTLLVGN
In short: as §1

ETV6 = ETV6 (Homo sapiens, UniProt P41212 1-452)
Sequence of ETV6 (P41212 whole entry): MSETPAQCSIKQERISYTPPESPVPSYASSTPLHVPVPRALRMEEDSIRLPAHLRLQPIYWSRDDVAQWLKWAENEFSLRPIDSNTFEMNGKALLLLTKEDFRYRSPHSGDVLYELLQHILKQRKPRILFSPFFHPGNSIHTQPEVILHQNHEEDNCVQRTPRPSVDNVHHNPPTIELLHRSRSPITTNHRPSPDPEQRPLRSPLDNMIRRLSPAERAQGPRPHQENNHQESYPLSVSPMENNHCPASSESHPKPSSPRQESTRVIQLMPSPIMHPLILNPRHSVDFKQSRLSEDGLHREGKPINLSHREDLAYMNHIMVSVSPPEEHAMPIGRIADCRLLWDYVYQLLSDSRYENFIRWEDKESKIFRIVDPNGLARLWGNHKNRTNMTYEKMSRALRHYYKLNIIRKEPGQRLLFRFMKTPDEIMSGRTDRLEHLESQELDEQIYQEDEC
In short: as §1

ERG = molecular target: T11, ERG (Homo sapiens, UniProt P11308 1-479)
T11 sequence: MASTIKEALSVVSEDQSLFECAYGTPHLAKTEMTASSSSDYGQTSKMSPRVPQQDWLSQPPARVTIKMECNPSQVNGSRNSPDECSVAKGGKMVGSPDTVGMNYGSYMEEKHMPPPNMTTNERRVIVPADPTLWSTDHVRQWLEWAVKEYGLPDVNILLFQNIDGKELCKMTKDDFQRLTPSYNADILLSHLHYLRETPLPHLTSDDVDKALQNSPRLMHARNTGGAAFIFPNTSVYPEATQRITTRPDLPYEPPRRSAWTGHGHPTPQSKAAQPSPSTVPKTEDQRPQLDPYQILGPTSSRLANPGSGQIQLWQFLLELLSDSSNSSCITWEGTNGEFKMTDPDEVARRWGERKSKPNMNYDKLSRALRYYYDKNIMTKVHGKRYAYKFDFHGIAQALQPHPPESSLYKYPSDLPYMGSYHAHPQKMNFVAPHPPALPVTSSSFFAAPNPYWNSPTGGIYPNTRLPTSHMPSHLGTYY
In short: as §1

ELF1 = ELF1 (Homo sapiens, UniProt P32519 1-619)
Sequence of ELF1 (P32519 whole entry): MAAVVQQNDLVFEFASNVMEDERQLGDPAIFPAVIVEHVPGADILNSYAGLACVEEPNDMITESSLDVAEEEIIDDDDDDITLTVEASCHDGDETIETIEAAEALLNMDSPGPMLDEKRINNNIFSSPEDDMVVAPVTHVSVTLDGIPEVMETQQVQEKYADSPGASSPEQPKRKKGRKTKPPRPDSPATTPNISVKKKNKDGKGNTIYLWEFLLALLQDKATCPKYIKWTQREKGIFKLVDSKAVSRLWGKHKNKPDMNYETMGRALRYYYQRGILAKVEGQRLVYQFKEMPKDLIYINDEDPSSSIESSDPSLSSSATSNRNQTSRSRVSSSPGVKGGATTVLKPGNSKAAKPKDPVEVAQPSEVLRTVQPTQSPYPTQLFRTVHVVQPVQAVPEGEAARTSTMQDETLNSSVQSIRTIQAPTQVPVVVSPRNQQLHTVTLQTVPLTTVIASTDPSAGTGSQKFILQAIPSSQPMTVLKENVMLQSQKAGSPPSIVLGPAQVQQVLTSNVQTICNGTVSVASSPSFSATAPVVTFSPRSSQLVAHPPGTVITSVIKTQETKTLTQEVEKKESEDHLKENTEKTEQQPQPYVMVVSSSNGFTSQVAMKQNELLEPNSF
In short: as §1

ELF4 = ELF4 (Homo sapiens, UniProt Q99607 1-663)
Sequence of ELF4 (Q99607 whole entry): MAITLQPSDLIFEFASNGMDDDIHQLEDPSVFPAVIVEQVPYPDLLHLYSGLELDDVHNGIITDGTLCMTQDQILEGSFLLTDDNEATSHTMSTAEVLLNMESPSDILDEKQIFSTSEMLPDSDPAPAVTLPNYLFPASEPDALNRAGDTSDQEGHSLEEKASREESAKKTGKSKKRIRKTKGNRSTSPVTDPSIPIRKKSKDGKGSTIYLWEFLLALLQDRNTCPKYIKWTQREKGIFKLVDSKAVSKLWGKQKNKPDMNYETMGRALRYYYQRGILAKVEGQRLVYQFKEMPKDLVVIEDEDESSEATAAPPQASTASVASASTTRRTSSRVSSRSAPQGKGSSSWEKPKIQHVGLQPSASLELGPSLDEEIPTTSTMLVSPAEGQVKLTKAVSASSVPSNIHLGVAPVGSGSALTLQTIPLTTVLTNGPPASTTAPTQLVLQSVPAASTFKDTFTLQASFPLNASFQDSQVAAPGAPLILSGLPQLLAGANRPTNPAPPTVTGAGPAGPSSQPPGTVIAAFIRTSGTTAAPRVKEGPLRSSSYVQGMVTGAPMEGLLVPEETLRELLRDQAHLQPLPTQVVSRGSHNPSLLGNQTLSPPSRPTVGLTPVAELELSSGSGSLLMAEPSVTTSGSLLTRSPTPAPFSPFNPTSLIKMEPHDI
In short: as §1

ERF = molecular target: T12, ERF (Homo sapiens, UniProt P50548 1-548)
T12 sequence: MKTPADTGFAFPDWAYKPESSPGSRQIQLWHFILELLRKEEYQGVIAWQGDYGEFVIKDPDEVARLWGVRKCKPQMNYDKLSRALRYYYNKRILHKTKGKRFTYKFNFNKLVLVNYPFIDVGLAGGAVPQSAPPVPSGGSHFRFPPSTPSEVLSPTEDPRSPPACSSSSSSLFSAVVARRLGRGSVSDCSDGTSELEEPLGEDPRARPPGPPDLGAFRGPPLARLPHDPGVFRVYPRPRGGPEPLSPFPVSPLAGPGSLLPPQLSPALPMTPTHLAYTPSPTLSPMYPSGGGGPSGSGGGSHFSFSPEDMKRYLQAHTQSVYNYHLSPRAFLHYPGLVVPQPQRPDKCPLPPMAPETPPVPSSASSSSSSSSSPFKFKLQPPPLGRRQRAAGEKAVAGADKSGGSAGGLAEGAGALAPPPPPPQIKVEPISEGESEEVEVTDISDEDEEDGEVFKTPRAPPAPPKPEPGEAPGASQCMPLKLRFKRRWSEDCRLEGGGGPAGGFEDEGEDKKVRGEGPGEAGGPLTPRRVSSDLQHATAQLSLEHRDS
In short: as §1

Sequence	binding signal (ELK1)	binding signal (GABPA)	binding signal (SPIB)	binding signal (ETV5)	binding signal (ELK4)	binding signal (ETV2)	binding signal (ELF3)	binding signal (ETV1)	binding signal (ETV3L)	binding signal (ETS2)	binding signal (SPDEF)	binding signal (ETV7)	binding signal (ETV3)	binding signal (ETV6)	binding signal (ERG)	binding signal (ELF1)	binding signal (ELF4)	binding signal (ERF)
CGTTTG	1.03 fold enrichment (6-mer frequency, TF over GST control)	1.03 fold enrichment (6-mer frequency, TF over GST control)	1.06 fold enrichment (6-mer frequency, TF over GST control)	1.01 fold enrichment (6-mer frequency, TF over GST control)	1.07 fold enrichment (6-mer frequency, TF over GST control)	1.16 fold enrichment (6-mer frequency, TF over GST control)	1.02 fold enrichment (6-mer frequency, TF over GST control)	1.06 fold enrichment (6-mer frequency, TF over GST control)	1 fold enrichment (6-mer frequency, TF over GST control)	1.06 fold enrichment (6-mer frequency, TF over GST control)	1.01 fold enrichment (6-mer frequency, TF over GST control)	1.21 fold enrichment (6-mer frequency, TF over GST control)	1.08 fold enrichment (6-mer frequency, TF over GST control)	1.01 fold enrichment (6-mer frequency, TF over GST control)				
CCCAAG	1.07 fold enrichment (6-mer frequency, TF over GST control)	1.07 fold enrichment (6-mer frequency, TF over GST control)		1.01 fold enrichment (6-mer frequency, TF over GST control)			1.12 fold enrichment (6-mer frequency, TF over GST control)		1.01 fold enrichment (6-mer frequency, TF over GST control)	1 fold enrichment (6-mer frequency, TF over GST control)			1.03 fold enrichment (6-mer frequency, TF over GST control)		1.04 fold enrichment (6-mer frequency, TF over GST control)	1.06 fold enrichment (6-mer frequency, TF over GST control)	1.03 fold enrichment (6-mer frequency, TF over GST control)	1.06 fold enrichment (6-mer frequency, TF over GST control)
